Columns and labels:
Test in all cases: PBM binding z-score (relative to random genomic background probes); higher = stronger binding; sequences stand for … in GC…GCGATTGACAGCGTAGAATGAAGG
[1] = system: FXR:RXRa (NR concentration 270 nM, RXRa partner concentration 90 nM)
Method in brief: (§1)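 Random background probes are the reference for binding z-scores. These scores derive from regression-normalized fluorescence on custom Agilent 4×180K protein-binding microarrays incubated 1 h with ligand-free nuclear receptor dimers. Binding was detected with antibodies against each partner (one per run).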

[2] = system: LXRa:RXRa (NR concentration 270 nM, RXRa partner concentration 90 nM)
Method in brief: as §1

[3] = system: LXRa homodimer (NR concentration 270 nM)
Method in brief: as §1

[4] = system: LXRb:RXRa (NR concentration 270 nM, RXRa partner concentration 90 nM)
Method in brief: as §1

[5] = system: LXRb homodimer (NR concentration 270 nM)
Method in brief: as §1

[6] = system: PPARa:RXRa (NR concentration 270 nM, RXRa partner concentration 90 nM)
Method in brief: as §1

[7] = system: PPARg:RXRa (NR concentration 180 nM, RXRa partner concentration 90 nM)
Method in brief: as §1

[8] = system: PPARg:RXRa 270nM:90nM, anti-RXR (NR concentration 270 nM, RXRa partner concentration 90 nM)
Method in brief: as §1

[9] = system: PPARg:RXRa 30nM:10nM, anti-RXR (NR concentration 30 nM, RXRa partner concentration 10 nM)
Method in brief: as §1

[10] = system: PPARg:RXRa 90nM:30nM, anti-RXR (NR concentration 90 nM, RXRa partner concentration 30 nM)
Method in brief: as §1

[11] = system: PPARg:RXRa DBDmut IVT, anti-RXR (DBD mutation: RXRa K156A/R161A, NR concentration 270 nM, RXRa partner concentration 90 nM)
Method in brief: as §1

[12] = system: PPARg:RXRa IVT, anti-PPARg (NR concentration 270 nM, RXRa partner concentration 90 nM)
Method in brief: as §1

[13] = system: PPARg DBDmut:RXRa IVT, anti-PPARg (DBD mutation: PPARg1 K132A/R137A, NR concentration 270 nM, RXRa partner concentration 90 nM)
Method in brief: as §1

[14] = system: PPARg DBDmut IVT, anti-PPARg (DBD mutation: PPARg1 K132A/R137A, NR concentration 270 nM)
Method in brief: as §1

[15] = system: PPARg homodimer (NR concentration 180 nM)
Method in brief: as §1

[16] = system: PXR:RXRa (NR concentration 270 nM, RXRa partner concentration 90 nM)
Method in brief: as §1

[17] = system: PXR homodimer (NR concentration 270 nM)
Method in brief: as §1

[18] = system: RARa:RXR (NR concentration 270 nM, RXRa partner concentration 90 nM)
Method in brief: as §1

[19] = system: RARa homodimer (NR concentration 270 nM)
Method in brief: as §1

Row | Sequence | PBM binding z-score [1] | PBM binding z-score [2] | PBM binding z-score [3] | PBM binding z-score [4] | PBM binding z-score [5] | PBM binding z-score [6] | PBM binding z-score [7] | PBM binding z-score [8] | PBM binding z-score [9] | PBM binding z-score [10] | PBM binding z-score [11] | PBM binding z-score [12] | PBM binding z-score [13] | PBM binding z-score [14] | PBM binding z-score [15] | PBM binding z-score [16] | PBM binding z-score [17] | PBM binding z-score [18] | PBM binding z-score [19]
1 | AGTCAAAGTTCACGAGGTAACGTAAGATTCAGCT | 7.1 | 6.36 | 3.51 | 4.18 | 1.13 | 5.7 | 7.78 | 7.53 | 4.79 | 7.08 | 1.37 | 4.03 | 1.17 | 0.67 | 2.91 | 5.13 | 2.45 | 4.95 | 1.29
2 | TTACCAAGGTGAAAGGTCGTTGAGGCACGCCTTG | 3.79 | 3.61 | 0.199 | 2.74 | -0.545 | 5.53 | 9.39 | 8.28 | 7.31 | 9.21 | 2.94 | 5.16 | 0.87 | 2.27 | 2.82 | 3.98 | 0.614 | 6.03 | 0.265
3 | CAGCCTAGGTGAGGGCCAGTATAGGAGGAACGTT | -0.516 | -0.622 | -0.626 | -0.617 | -1.21 | -0.243 | 0.16 | -0.421 | -0.568 | -0.607 | 0.681 | 0.776 | -0.889 | -1.52 | -0.00134 | -0.652 | -0.633 | -0.402 | -0.758
4 | CGTCAAAGTTCTAGGTAACGTAACAGAAAGCAGC | -0.164 | -0.199 | 0.179 | 0.0595 | -0.169 | 0.259 | 0.641 | 0.228 | -0.178 | 0.017 | 1.41 | 1.83 | 0.454 | 0.457 | 0.283 | -0.00995 | -0.093 | 0.103 | 0.866
5 | CCTCGGAGGACACCAGGAGGTCAGAGCTGCCAGA | 1.2 | 1.69 | 0.739 | 1.12 | -0.792 | 2.14 | 0.153 | 0.169 | -0.691 | -0.278 | -0.249 | 0.459 | -1.54 | -1.67 | 1.78 | 2.17 | -0.014 | 2.56 | 0.922
6 | CCTACTGGGCCAAAAATGTCATTGATGCCGATAA | -0.451 | -0.771 | -0.332 | -0.343 | -0.655 | 0.13 | 0.537 | 0.911 | -0.0652 | 0.391 | 2.92 | 2.47 | -0.355 | -0.43 | -0.472 | -0.383 | -0.24 | -0.612 | 0.0407
7 | CAACCTAGGTCACGAAAGGTCAAAGTCGAATGAC | 7.63 | 8.28 | 8.29 | 7.81 | 2.82 | 6.92 | 7.93 | 7.32 | 4.53 | 6.39 | 5.05 | 6.58 | 1.6 | 1.91 | 4.46 | 7.28 | 2.49 | 6.93 | 1.71
8 | TCTGCTAGGTCAGTTGGGCAGCTAACGAGCTGCC | 0.934 | 0.385 | -0.629 | 0.223 | 0.28 | 1.12 | 0.0296 | 1.52 | 0.946 | 1.17 | 2.07 | 2.7 | -0.163 | -0.28 | 0.0544 | -0.242 | -1.29 | 0.253 | -1.12
